Assay results taken from a collection of fitness landscapes (doi:10.1016/j.celrep.2020.107928).
The full ranking holds about 81,000 sequences; the median of “one-hybrid fitness for binding parS DNA” is about -0.17, and the highest 2% start at about 0.51. This excerpt belongs to a sample that is enriched for the highest values.

B1: Caulobacter ParB omega fusion; a variant is named by its letters at X, in order, B8GW30 (parent)
chain: MESVVVGEPGMSEGRRGLGRGLSALLGEVDAAPAQAPGEQLGGSREAPIEILQRNPDQPRRTFREEDLEDLSNSIREKGVLQPILVRPSPDTAGEYQIVAGERAWRAAQRAGLKTVPIMVRELDDLAVLEIGIIENVQRADLNVLEEALSYKVLMEKFERTQENIAQTIGKSXSHVANXMRLLXLPDEVQSYLVSGELTAXHARAIAAAADPVALAKQIIEGGLSVRETEALARKAPNLSAGKSKGGRPPRVKDTDTQALESDLSSVLGLDVSIDHRGSTGTLTITYATLEQLDDLCNRLTRGI

Variants of: B1
Assay: one-hybrid fitness for binding parS DNA (scaled: cognate 1, non-cognate 0); higher = stronger binding
Conditions: with parS DNA site
Procedure, shortened: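 Fitness is the rescaled log change in variant-to-wild-type read ratio, measured by Illumina sequencing of plasmids before and after bacterial one-hybrid selection. The scale puts cognate at 1 and non-cognate at 0. Selection of Caulobacter ParB libraries, four specificity codons randomised, took place in E. coli USO with a HIS3 reporter, site 19 bp from the promoter, over 48 hours at 37°C on M9-minus-histidine with 0.1 mM IPTG and 5 mM 3-AT.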

First: RMYY
Second: RTYY
The “one-hybrid fitness for binding parS DNA” value of the first is lower: 0.483 for the first, 0.49 for the second.

EDER and KRAT cannot be ordered by “one-hybrid fitness for binding parS DNA” value: no more than 0.2 for the first, no more than 0.2 for the second.

DYVS and MMHG cannot be ordered by “one-hybrid fitness for binding parS DNA” value: no more than 0.2 for the first, no more than 0.2 for the second.

SFLE and PRQV cannot be ordered by “one-hybrid fitness for binding parS DNA” value: no more than 0.2 for the first, no more than 0.2 for the second.

First: RSNY
Second: RTDY
The “one-hybrid fitness for binding parS DNA” value of the first is higher: 0.496 for the first, 0.437 for the second.

Compared with RTNY, DVRM is lower in “one-hybrid fitness for binding parS DNA” value: 0.659 for the first, no more than 0.2 for the second.

Going from RACR to RAWC, the “one-hybrid fitness for binding parS DNA” value rises from no more than 0.2 to 0.927.

RAWQ and RARR cannot be ordered by “one-hybrid fitness for binding parS DNA” value: no more than 0.2 for the first, no more than 0.2 for the second.

Going from RAHY to RARK, the “one-hybrid fitness for binding parS DNA” value falls from 0.472 to no more than 0.2.

Compared with RACK, RARC is higher in “one-hybrid fitness for binding parS DNA” value: no more than 0.2 for the first, 0.921 for the second.

Going from RAWF to RAHQ, the “one-hybrid fitness for binding parS DNA” value falls from 0.245 to no more than 0.2.

Compared with RACC, RAHC is higher in “one-hybrid fitness for binding parS DNA” value: 0.962 for the first, 0.983 for the second.

CWYT and HLQT cannot be ordered by “one-hybrid fitness for binding parS DNA” value: no more than 0.2 for the first, no more than 0.2 for the second.

YDQM and VCTK cannot be ordered by “one-hybrid fitness for binding parS DNA” value: no more than 0.2 for the first, no more than 0.2 for the second.

QSGL and IVAE cannot be ordered by “one-hybrid fitness for binding parS DNA” value: no more than 0.2 for the first, no more than 0.2 for the second.

SVEV and VAFA cannot be ordered by “one-hybrid fitness for binding parS DNA” value: no more than 0.2 for the first, no more than 0.2 for the second.

TVDW and EQMM cannot be ordered by “one-hybrid fitness for binding parS DNA” value: no more than 0.2 for the first, no more than 0.2 for the second.

RASP and RASD cannot be ordered by “one-hybrid fitness for binding parS DNA” value: no more than 0.2 for the first, no more than 0.2 for the second.

Compared with RALM, RAQP is lower in “one-hybrid fitness for binding parS DNA” value: 0.34 for the first, no more than 0.2 for the second.

Going from RAQH to RAYC, the “one-hybrid fitness for binding parS DNA” value rises from 0.211 to 0.99.

Going from RAQC to RAYK, the “one-hybrid fitness for binding parS DNA” value falls from 0.987 to no more than 0.2.

Going from RALC to RASC, the “one-hybrid fitness for binding parS DNA” value rises from 0.968 to 0.973.

Compared with RAYF, RALR is lower in “one-hybrid fitness for binding parS DNA” value: 0.264 for the first, no more than 0.2 for the second.

WCQR and CHEL cannot be ordered by “one-hybrid fitness for binding parS DNA” value: no more than 0.2 for the first, no more than 0.2 for the second.

DWAG and PWPN cannot be ordered by “one-hybrid fitness for binding parS DNA” value: no more than 0.2 for the first, no more than 0.2 for the second.

IYAV and YPAT cannot be ordered by “one-hybrid fitness for binding parS DNA” value: no more than 0.2 for the first, no more than 0.2 for the second.

WGPT and KAKV cannot be ordered by “one-hybrid fitness for binding parS DNA” value: no more than 0.2 for the first, no more than 0.2 for the second.

PNIE and TVLI cannot be ordered by “one-hybrid fitness for binding parS DNA” value: no more than 0.2 for the first, no more than 0.2 for the second.

CNIV and KLAN cannot be ordered by “one-hybrid fitness for binding parS DNA” value: no more than 0.2 for the first, no more than 0.2 for the second.

DLHL and LCNK cannot be ordered by “one-hybrid fitness for binding parS DNA” value: no more than 0.2 for the first, no more than 0.2 for the second.

PFMG and SAPW cannot be ordered by “one-hybrid fitness for binding parS DNA” value: no more than 0.2 for the first, no more than 0.2 for the second.

Going from DGTW to RTMT, the “one-hybrid fitness for binding parS DNA” value rises from no more than 0.2 to 0.935.

Compared with RKMF, RRMT is higher in “one-hybrid fitness for binding parS DNA” value: no more than 0.2 for the first, 0.6 for the second.

Compared with RKMT, RSMT is lower in “one-hybrid fitness for binding parS DNA” value: 0.824 for the first, 0.813 for the second.

RDMT and RRMF cannot be ordered by “one-hybrid fitness for binding parS DNA” value: no more than 0.2 for the first, no more than 0.2 for the second.

Going from RKMY to RRMQ, the “one-hybrid fitness for binding parS DNA” value falls from 0.386 to no more than 0.2.

First: RGMT
Second: RTMF
The “one-hybrid fitness for binding parS DNA” value of the first is higher: 0.457 for the first, 0.245 for the second.

Going from RTMQ to AQDS, the “one-hybrid fitness for binding parS DNA” value falls from 0.208 to no more than 0.2.

QQQY and PPNS cannot be ordered by “one-hybrid fitness for binding parS DNA” value: no more than 0.2 for the first, no more than 0.2 for the second.

GHCG and VYPW cannot be ordered by “one-hybrid fitness for binding parS DNA” value: no more than 0.2 for the first, no more than 0.2 for the second.

Going from TWKG to RCMT, the “one-hybrid fitness for binding parS DNA” value rises from no more than 0.2 to 0.921.

Compared with DFMT, RIMT is higher in “one-hybrid fitness for binding parS DNA” value: no more than 0.2 for the first, 0.878 for the second.

Going from RIMF to RIMK, the “one-hybrid fitness for binding parS DNA” value falls from 0.247 to no more than 0.2.

RPMT and RLMK cannot be ordered by “one-hybrid fitness for binding parS DNA” value: no more than 0.2 for the first, no more than 0.2 for the second.

Going from RLMQ to RFMF, the “one-hybrid fitness for binding parS DNA” value rises from no more than 0.2 to 0.245.

Going from REMT to RFMT, the “one-hybrid fitness for binding parS DNA” value rises from no more than 0.2 to 0.754.

Compared with RLMT, FHRK is lower in “one-hybrid fitness for binding parS DNA” value: 0.955 for the first, no more than 0.2 for the second.

ACEY and KYCS cannot be ordered by “one-hybrid fitness for binding parS DNA” value: no more than 0.2 for the first, no more than 0.2 for the second.

TTLF and SFCW cannot be ordered by “one-hybrid fitness for binding parS DNA” value: no more than 0.2 for the first, no more than 0.2 for the second.

HHQT and SRMA cannot be ordered by “one-hybrid fitness for binding parS DNA” value: no more than 0.2 for the first, no more than 0.2 for the second.

QDSQ and KLPC cannot be ordered by “one-hybrid fitness for binding parS DNA” value: no more than 0.2 for the first, no more than 0.2 for the second.

IKAG and HGIV cannot be ordered by “one-hybrid fitness for binding parS DNA” value: no more than 0.2 for the first, no more than 0.2 for the second.

Going from RMMK to RMMT, the “one-hybrid fitness for binding parS DNA” value rises from no more than 0.2 to 0.874.

Compared with RMMF, RAMT is higher in “one-hybrid fitness for binding parS DNA” value: 0.247 for the first, 0.878 for the second.

Going from RAMN to RHMT, the “one-hybrid fitness for binding parS DNA” value rises from 0.41 to 0.87.

RHML and RHMR cannot be ordered by “one-hybrid fitness for binding parS DNA” value: no more than 0.2 for the first, no more than 0.2 for the second.

RAMP and MMTS cannot be ordered by “one-hybrid fitness for binding parS DNA” value: no more than 0.2 for the first, no more than 0.2 for the second.

SEPR and ENLY cannot be ordered by “one-hybrid fitness for binding parS DNA” value: no more than 0.2 for the first, no more than 0.2 for the second.

PAVK and IFRK cannot be ordered by “one-hybrid fitness for binding parS DNA” value: no more than 0.2 for the first, no more than 0.2 for the second.

PDML and THSD cannot be ordered by “one-hybrid fitness for binding parS DNA” value: no more than 0.2 for the first, no more than 0.2 for the second.

First: RTQC
Second: RTDQ
The “one-hybrid fitness for binding parS DNA” value of the first is higher: 0.974 for the first, no more than 0.2 for the second.

Compared with RTCC, RTWR is lower in “one-hybrid fitness for binding parS DNA” value: 0.959 for the first, 0.207 for the second.

Compared with RTDK, RTDC is higher in “one-hybrid fitness for binding parS DNA” value: no more than 0.2 for the first, 0.887 for the second.

Going from RTWC to RTCN, the “one-hybrid fitness for binding parS DNA” value falls from 0.985 to 0.451.

First: RTWM
Second: RTQN
The “one-hybrid fitness for binding parS DNA” value of the first is lower: 0.381 for the first, 0.442 for the second.

RTCD and RTQP cannot be ordered by “one-hybrid fitness for binding parS DNA” value: no more than 0.2 for the first, no more than 0.2 for the second.

QNHE and TINS cannot be ordered by “one-hybrid fitness for binding parS DNA” value: no more than 0.2 for the first, no more than 0.2 for the second.

DDHK and RPGE cannot be ordered by “one-hybrid fitness for binding parS DNA” value: no more than 0.2 for the first, no more than 0.2 for the second.

IIHE and QARI cannot be ordered by “one-hybrid fitness for binding parS DNA” value: no more than 0.2 for the first, no more than 0.2 for the second.

RTRR and NTRC cannot be ordered by “one-hybrid fitness for binding parS DNA” value: no more than 0.2 for the first, no more than 0.2 for the second.

Compared with RTGQ, RTHF is higher in “one-hybrid fitness for binding parS DNA” value: no more than 0.2 for the first, 0.277 for the second.

Compared with RTNP, RTGC is higher in “one-hybrid fitness for binding parS DNA” value: no more than 0.2 for the first, 0.955 for the second.

RTHR and RTGK cannot be ordered by “one-hybrid fitness for binding parS DNA” value: no more than 0.2 for the first, no more than 0.2 for the second.

Compared with RTRC, RTNC is higher in “one-hybrid fitness for binding parS DNA” value: 0.826 for the first, 0.914 for the second.

Compared with RTHC, RTNM is lower in “one-hybrid fitness for binding parS DNA” value: 0.978 for the first, 0.301 for the second.

TEQT and PSDC cannot be ordered by “one-hybrid fitness for binding parS DNA” value: no more than 0.2 for the first, no more than 0.2 for the second.

In the case of TTIK, the “one-hybrid fitness for binding parS DNA” value is reported as no more than 0.2.
